Reference: ChEMBL document CHEMBL3988442, “University of Dundee, Small-Polar-MMV Screening Library” (2021)

target: AMP-activated protein kinase, AMPK (Homo sapiens) (UniProt P54646+O43741+P54619+Q9UGJ0+Q9Y478+Q13131+Q9UGI9); assay: AMP-dependent Kinase enzyme assay. An in vitro enzyme assay that detects ADP turnover that is directly proportional to AMPK activity. This uses naive AMPK that is activated during the assay with MK-8722; type: functional; design: scale not given: direction of the effect not stated beside the values; settings: 30 µM

| SMILES | Percent Effect |
| --- | --- |
| COCC1(C(=O)N[C@H]2CN(c3noc(C)n3)C[C@@H]2C2CC2)CCC1 | -1.21% |
| CCOC(=O)N1CCC(NC(=O)c2cccc(C3CCCNC3)c2)CC1 (stereo unspecified) | 7.59% |
| c1cncc(OC2CCN(CCn3cc4ccccc4n3)CC2)c1 | 13.1% |
| COc1ccc(CN(C)[C@@H]2COC[C@H]2c2ccc(F)cc2)c(OC)c1 | 10.5% |
| COCc1cc(NCCCSc2nnc(C)s2)ncn1 | 8.32% |
| CC1(c2ncc(CN3CCSCC3)cn2)CCCCO1 (stereo unspecified) | -1.61% |
| CC(C)C1CCCN1C(=O)Nc1ccc(=O)n(C)c1 (stereo unspecified) | 56.6% |
| CCCc1ccc(CN2CCC3(CCC(=O)N(C)CC3)CC2)o1 | 1.5% |
| CNc1nc(C(=O)NCC2CCOc3ccccc3C2)cs1 (stereo unspecified) | 1.74% |
| COCCN(C)Cc1cc(Cl)ccc1OCC(O)CN1CCCCCC1 (stereo unspecified) | -8.12% |
| COc1ccccc1CN(Cc1nc(C)no1)C1CC1 | 6.47% |
| COCCN1CC2(CCCN(Cc3cc(=O)c(OC)co3)C2)CCC1=O (stereo unspecified) | -2.15% |
| CN(c1ncc(S(N)(=O)=O)s1)C1CCc2ccccc2C1 (stereo unspecified) | 5.32% |
| NC(=O)C1Cc2ccccc2CN1CCC(=O)N1CCc2ccccc21 (stereo unspecified) | -3.92% |
| Cc1cccnc1NC(=O)c1ccc(F)c(S(=O)(=O)NC2CC2)c1 | -4.18% |
| CCc1cccc(OCCCN(C)C(=O)CN2CCNC2=O)c1 | 5.57% |
| COc1ccc(CCCC(=O)N2CCCC(n3cncn3)C2)cc1 (stereo unspecified) | 4.51% |
| CC(C)OCCN1CCC(Nc2nccnc2C#N)CC1 | -5.15% |
| CN(CCc1ncnn1C1Cc2ccccc2C1)C1CCS(=O)(=O)C1 (stereo unspecified) | -4.47% |
| CCCc1nn(Cc2ccc(Br)s2)c(=O)o1 | 9.29% |
| CN(Cc1cnc(N)nc1)C(=O)C1CCN(C(=O)C2CCCC2)CC1 | -0.173% |
